PubChem BioAssay
Calls of active or inactive are those of the source.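 How the source made its calls: active means viability at or under a set limit in both replicates, limit being median viability minus 3 SD (cut at about 48% in these data, passing the limit was not always enough); inconclusive means at or under the limit in just one replicate; inactive means at or above the limit in both replicates.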

Assay: H69AR cell proliferation blockers – human, duplicate replicates, primary screen (AID 580);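 further: 100% = mean luminescence of untreated wells and 0% = no signal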
Settings: H69AR lung tumor cells viability, ATP luminescence, 72 h; at 10 µM; hits give low values

Row | SMILES | viability
1 | Cc1c(CNCc2cccs2)c(C(=O)O)c(C)n1Cc1ccccc1 | 99.8% (inactive)
2 | Cc1ccc(OCC(O)Cn2c(NCCc3ccccc3)nc3c2c(=O)[nH]c(=O)n3C)cc1 (stereo unspecified) | 93.9% (inactive)
3 | COC(=O)CN(Cc1ccco1)S(=O)(=O)c1ccccc1 | 77.6% (inactive)
4 | CCc1[nH]nc2c1C1(CCN(C(=O)OCc3ccccc3)CC1)C(C#N)=C(N)O2 | 85.2% (inactive)
5 | Cc1cc(C(=O)Nc2c(C)n(C)n(-c3ccccc3)c2=O)c(C)o1 | 110% (inactive)
6 | O=C(NCc1cccs1)c1cc2c(s1)CS(=O)(=O)C2 | 98.1% (inactive)
7 | Cc1cc(C)nc(-n2nc(C)cc2NC(=O)c2ccc(Br)o2)n1 | 71.9% (inactive)
8 | CCOc1ncccc1C(=O)Nc1ccc(Cl)cc1 | 79.8% (inactive)
9 | COc1cccc(NC(=O)C2C3C=CC4(O3)C2C(=O)N(C(C)C)C4C(=O)NC2CCCCC2C)c1 (stereo unspecified) | 96.9% (inactive)
10 | CCOC(=O)Cc1csc(NC(=O)CSc2nnc(C3CC3)n2C)n1 | 97.9% (inactive)
11 | COc1ccccc1OCCOCCn1cnc2ccccc2c1=O | 87.7% (inactive)
12 | O=C(CN1C(=O)CC(c2ccco2)Sc2ccccc21)Nc1ccc2c(c1)OCCO2 (stereo unspecified) | 76.9% (inactive)
13 | CCN1CCc2c(C#N)c(N3CCCCC3)nc(NCc3ccccc3)c2C1 | 16.3% (active)
14 | Cn1c(=O)c2c(nc(SCC(=O)N3CCCc4ccccc43)n2C)n(C)c1=O | 102% (inactive)
15 | Cc1cccc(CC2CC(=O)N(c3ccccc3)C2=O)c1 (stereo unspecified) | 102% (inactive)
16 | CCN(CC)S(=O)(=O)c1cccc(-c2nnc(SCCOc3ccccc3C)o2)c1 | 87.9% (inactive)
